Here are results for 14 compounds from PubChem BioAssay.

The source made the active and inactive calls.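 Rule for the calls, unless noted: active = visual image review flags a hit and inhibition of aggregation exceeds 20%; inconclusive = visual hit but inhibition at or below 20%; inactive = no hit on visual image review.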

A short description of experiment [1]: inhibitors of TNFa-induced NFkB p65 translocation, primary screen, imaging, HUVEC, MLSMR starter and 10KST1 sets (AID 438;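 active = inhibition above 20% together with a positive visual image hit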;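 note: compound added about 3h40 before a 20 min TNFalpha stimulation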;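 for inhibition: signal is the nuclear over cytoplasmic p65 intensity ratio per well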). As to conditions: HUVEC TNFa-induced p65 nuclear translocation; cell count: measured here: nuclei count (cytotoxicity indicator), at 2.08 µM; inhibition: at 2 µM, stronger effect = higher value, 0% TNFa-plus-vehicle, 100% no-TNFa wells.
The nature of experiment [2]: reduction of polyQ htt aggregates in cells – imaging, exon1htt(103Q)mCFP cells, high-content imaging, primary screen (AID 483).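 For nuclei count: percent of the per-plate median nuclei count of sample wells.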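 Note: compound exposure lasted 3 days before fixation.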 Particulars: exon1htt(103Q)mCFP cell line, aggregate imaging, at 2 µM; inhibition of aggregation: stronger effect = higher value; nuclei count: measured here: cell count, toxicity.
Experiment [3] in a line: endothelial E-selectin expression blockers – imaging, HUVEC, immunofluorescence, MLSMR starter and 10KST1 sets, primary screen (AID 487;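 active = visually confirmed hit in the image check and inhibition above 20%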;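 for inhibition: signal is fraction of cell area covered by stained E-selectin grains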;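 for nuclei count: 100% = median nuclei count of all wells on the same plate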). As to conditions: HUVEC TNFalpha-induced E-selectin immunofluorescence imaging, at 2 µM; inhibition: stronger effect = higher value; nuclei count: measured here: cell number, toxicity.
For experiment [4], the target named is Voltage-gated potassium channel subunit beta-2 (Rattus norvegicus) (UniProt P62483). In words: inhibitors of rat Kvbeta2 reductase activity – biochemical, NADPH fluorescence, primary screen (AID 622;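 active = fluorescence slope higher than the sample average by over 3 SD, cut at about -0.22 in these data, passing the limit was not always enough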;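 note: slope of raw intensity against log time taken from 70 to 1610 s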). As to conditions: recombinant KvBeta, 4-cyanobenzaldehyde reduction, at 10 µM, stronger effect = higher value.
For experiment [5] the target is unchanged. In words: enhancers of rat Kvbeta2 NADPH turnover – biochemical, NADPH fluorescence, primary screen (AID 623;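 active = NADPH fluorescence slope more negative than the mean of all samples by about 3 SD, 99.7% confidence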;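 note: fluorescence intensity change per second fitted from 20 to 320 s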). Particulars: Recombinant KvBeta, NADPH fluorescence decrease slope, 10 min; at 10 µM; stronger effect = lower value.
Experiment [6] deals with Alpha-2C adrenergic receptor (Homo sapiens) (UniProt P18825). In words: compounds altering alpha2C-coupled GIRK flux – cell-based, HEK293 alpha2C/GIRK1/2, thallium flux, primary screen (AID 624;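 active = fluorescence slope after compound addition differing from the mean of all screened samples at 99.7% confidence, in either direction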;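 note: slope of fluorescence ratio to pre-addition baseline per second over 15 to 24 s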). Particulars: thallium flux BTC fluorescence, at 10 µM, actives lie on both sides.
Experiment [7] in a line: blockers of RIG-like receptor reporter activation – cell-based, Sendai virus stimulus, luciferase, 10K MLSCN set, TLR/RLR signaling modifier project, primary screen (AID 602276;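 active = inhibition at or above 50% at 10 µM; inactive = inhibition below 50%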;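 note: firefly luciferase from ISG56 promoter only with Renilla not read in this screen; 0% = Sendai virus plus DMSO and 100% = medium plus DMSO without virus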). Particulars: HEK293 RL24 IRF3 luciferase reporter, at 10 µM, stronger effect = higher value. (In a reporter assay the amount or activity of a reporter protein is the signal.)
A short description of experiment [8]: TLR3 IRF3 reporter activation blockers – cell-based, poly I:C stimulus, luciferase, 10K MLSCN set, primary screen (AID 602277;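 active = inhibition of the reporter signal at or above 50%; inactive = inhibition below 50%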). As to conditions: HEK293-TLR3 RL24 IRF3 luciferase reporter, at 10 µM, stronger effect = higher value.

Sequence of Alpha-2C adrenergic receptor (Homo sapiens) (P18825 whole entry, looked up): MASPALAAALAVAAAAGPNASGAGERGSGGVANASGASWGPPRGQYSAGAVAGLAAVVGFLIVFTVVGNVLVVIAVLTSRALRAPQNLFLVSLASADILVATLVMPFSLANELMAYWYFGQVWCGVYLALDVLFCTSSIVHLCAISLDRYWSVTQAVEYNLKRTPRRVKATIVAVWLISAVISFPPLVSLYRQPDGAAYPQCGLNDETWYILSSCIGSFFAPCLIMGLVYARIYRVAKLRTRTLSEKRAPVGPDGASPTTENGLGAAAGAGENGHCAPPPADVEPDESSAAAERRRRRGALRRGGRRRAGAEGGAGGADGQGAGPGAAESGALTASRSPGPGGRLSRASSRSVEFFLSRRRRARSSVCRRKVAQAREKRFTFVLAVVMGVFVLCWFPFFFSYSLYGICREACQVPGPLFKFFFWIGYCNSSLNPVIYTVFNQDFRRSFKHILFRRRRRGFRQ
Sequence of Voltage-gated potassium channel subunit beta-2 (Rattus norvegicus) (P62483 whole entry, looked up): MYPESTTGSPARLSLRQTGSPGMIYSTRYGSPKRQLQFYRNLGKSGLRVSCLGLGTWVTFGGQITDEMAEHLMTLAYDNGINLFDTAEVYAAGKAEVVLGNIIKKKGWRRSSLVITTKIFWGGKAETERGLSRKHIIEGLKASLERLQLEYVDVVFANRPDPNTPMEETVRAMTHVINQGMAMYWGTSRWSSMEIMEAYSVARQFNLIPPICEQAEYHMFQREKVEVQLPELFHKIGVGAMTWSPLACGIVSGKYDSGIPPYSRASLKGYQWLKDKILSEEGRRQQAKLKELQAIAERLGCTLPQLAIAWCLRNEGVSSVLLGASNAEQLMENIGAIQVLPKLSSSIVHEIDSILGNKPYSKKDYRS

Regarding `O=C(Nc1nc(-c2ccccn2)cs1)C1CC1`, the cell count in experiment [1] came to 673. Further, the inhibition – broadly, the change of the read-out against control, counted positive when it falls – in experiment [1] was -3.3% (inactive); in experiment [3], -21% (inactive); in experiment [7], -68.6% (inactive); in experiment [8], -114% (inactive). Also, the inhibition of aggregation in experiment [2] is 2.7% (inactive). Moreover, the nuclei count was found to be 94.5% in experiment [2] and 115% in experiment [3]. Also, the fluorescence slope in experiment [4] was -0.482 (inactive). Further, the NADPH fluorescence slope in experiment [5] was -7.5e-05 (inactive). The slope in experiment [6] is 0.00645 (inactive).

With `O=C(Cn1ncc2c(=O)oc3ccccc3c21)NCCCN1CCCC1=O`, the cell count in experiment [1] is 807. Also, the inhibition in experiment [1] is -9.2% (inactive); in experiment [3], -33% (inactive); in experiment [7] it was 1.1% (inactive); in experiment [8], 24.5% (inactive). Besides, the inhibition of aggregation in experiment [2] was 10.5% (inactive). In addition, the nuclei count turned out to be 84.8% in experiment [2] and 116% in experiment [3]. Moreover, in experiment [4], the fluorescence slope was -0.576 (inactive). Further, the NADPH fluorescence slope in experiment [5] was -1.5e-05 (inactive). In experiment [6], the slope is 0.00642 (inactive).

On to `COc1ccc(C(=O)NCCSc2ccccn2)cc1`, for which the cell count in experiment [1] was 778. The inhibition in experiment [1] is 4.4% (inactive); in experiment [3], 48% (inactive); in experiment [7], -6.19% (inactive); in experiment [8] it was -64.3% (inactive). In experiment [2], the inhibition of aggregation is 3.3% (inactive). Moreover, the nuclei count in experiment [2] was 101%; in experiment [3] it was 95%. Also, the fluorescence slope in experiment [4] is -0.478 (inactive). Also, the NADPH fluorescence slope in experiment [5] is -6.9e-05 (inactive). Further, in experiment [6], the slope was 0.00549 (inactive).

With `Cc1c(C(=O)NC2CC2)oc2ccc(S(=O)(=O)N3CCCCCC3)cc12`, the cell count in experiment [1] was found to be 635. Also, the inhibition in experiment [1] is 3.4% (inactive); in experiment [3], -102% (inactive); in experiment [7] it was -22.3% (inactive); in experiment [8] it was -28.3% (inactive). Also, the inhibition of aggregation in experiment [2] was -2.5% (inactive). For the same compound, the nuclei count in experiment [2] came out at 92.4%; in experiment [3], 116%. In addition, the fluorescence slope in experiment [4] was -0.508 (inactive). The NADPH fluorescence slope in experiment [5] is 4.1e-05 (inactive). The slope in experiment [6] is 0.00537 (inactive).

With `COCCn1c(SCC(=O)N(C(C)C)C(C)C)nnc1-c1cc2ccccc2cc1O`, the cell count in experiment [1] was determined as 362. Besides, the inhibition was 0% (inactive) in experiment [1], -1% (inactive) in experiment [3], 11.9% (inactive) in experiment [7] and 20.1% (inactive) in experiment [8]. In experiment [2], the inhibition of aggregation was 25.9% (inactive). Moreover, the nuclei count was found to be 88.5% in experiment [2] and 97.7% in experiment [3]. Further, the fluorescence slope in experiment [4] is -0.366 (inactive). In experiment [5], the NADPH fluorescence slope was 1.3e-05 (inactive). In experiment [6], the slope was 0.00457 (inactive).

Turning to `COc1cc(C2c3c(oc4ccccc4c3=O)C(=O)N2c2ccc(C)cn2)ccc1O` (centres undefined), in experiment [1], the cell count amounted to 464. Besides, the inhibition in experiment [1] was 2.1% (inactive); in experiment [3] it was -49% (inactive); in experiment [7], -5.41% (inactive); in experiment [8], 7.4% (inactive). Moreover, the inhibition of aggregation in experiment [2] is 8.8% (inactive). In addition, the values for the nuclei count in experiment [2] and in experiment [3] were 107% and 122%, respectively. The fluorescence slope in experiment [4] is -0.598 (inactive). Moreover, in experiment [5], the NADPH fluorescence slope was -4.5e-05 (inactive). Further, the slope in experiment [6] is 0.00645 (inactive).

As to `CC1=C(C(=O)Nc2ccccc2)C(c2cccs2)C(C#N)=C(SCC#N)N1` (centres undefined), the cell count in experiment [1] came out at 713. For the same compound, the inhibition is -16.4% (inactive) in experiment [1], 34.7% (inactive) in experiment [3], -25.9% (inactive) in experiment [7] and -5.98% (inactive) in experiment [8]. The inhibition of aggregation in experiment [2] is 27.1% (inactive). Further, the results for the nuclei count in experiment [2] and in experiment [3] were 77.7% and 99.1%, respectively. Moreover, the fluorescence slope in experiment [4] was -0.525 (inactive). Besides, the NADPH fluorescence slope in experiment [5] is -6.3e-05 (inactive). For the same compound, the slope in experiment [6] is 0.00547 (inactive).

For the compound `Cc1ccc(NC(=O)c2ccccc2O)cc1`, the cell count in experiment [1] is 631. The inhibition was 12.1% (inactive) in experiment [1], -203% (inactive) in experiment [3], -61.1% (inactive) in experiment [7] and -73.1% (inactive) in experiment [8]. Also, the inhibition of aggregation in experiment [2] is 8% (inactive). Also, the nuclei count in experiment [2] turned out to be 91.3%; in experiment [3] it was 119%. Moreover, the fluorescence slope in experiment [4] is -0.602 (inactive). Also, in experiment [5], the NADPH fluorescence slope was -5.6e-05 (inactive). For the same compound, in experiment [6], the slope is 0.00651 (inactive).

`CCN(CC)CCN1C(=O)c2oc3ccc(F)cc3c(=O)c2C1c1ccncc1` (centres undefined): in experiment [1], the cell count came to 598. The inhibition in experiment [1] is -12.9% (inactive); in experiment [3], -5.7% (inactive); in experiment [7], 15.9% (inactive); in experiment [8] it was 44.8% (inactive). The inhibition of aggregation in experiment [2] is -2.9% (inactive). For the same compound, the nuclei count in experiment [2] amounted to 102%; in experiment [3], 111%. For the same compound, in experiment [4], the fluorescence slope was -0.536 (inactive). Further, in experiment [5], the NADPH fluorescence slope is -4.3e-05 (inactive). In addition, the slope in experiment [6] is 0.00733 (inactive).

In the case of `O=C(NCCN1CCCCCC1)c1ccc(CS(=O)(=O)c2ccc(Br)cc2)o1`, in experiment [1], the cell count came out at 591. In addition, the inhibition in experiment [1] was -0.5% (inactive); in experiment [3], -63.4% (inactive); in experiment [7], -15.7% (inactive); in experiment [8] it was 16.4% (inactive). Further, the inhibition of aggregation in experiment [2] is -28.3% (inactive). Further, the nuclei count came to 98.6% in experiment [2] and 103% in experiment [3]. In addition, the fluorescence slope in experiment [4] is -0.445 (inactive). The NADPH fluorescence slope in experiment [5] was 1.2e-05 (inactive). Also, the slope in experiment [6] is 0.00438 (inactive).

In the case of `CC(=O)N1CCN(c2ccc(S(=O)(=O)N3CCCCC3)cn2)CC1`, the cell count in experiment [1] stood at 719. Also, the inhibition in experiment [1] is 0.8% (inactive); in experiment [3], -6.8% (inactive); in experiment [7] it was 6.79% (inactive); in experiment [8], 8.53% (inactive). Moreover, the inhibition of aggregation in experiment [2] was 4.2% (inactive). Further, the nuclei count in experiment [2] was 101%; in experiment [3], 132%. Besides, the fluorescence slope in experiment [4] is -0.591 (inactive). Besides, in experiment [5], the NADPH fluorescence slope is 1.1e-05 (inactive). For the same compound, the slope in experiment [6] is 0.00522 (inactive).

`Cc1cc(-c2ccccc2)c(C#N)c(N)n1`: in experiment [1], the cell count is 331. The inhibition was -6.4% (inactive) in experiment [1], -11.3% (inactive) in experiment [3], 18.7% (inactive) in experiment [7] and 34.2% (inactive) in experiment [8]. The inhibition of aggregation in experiment [2] is -10.4% (inactive). The nuclei count is 94.7% in experiment [2] and 115% in experiment [3]. In addition, the fluorescence slope in experiment [4] was -0.394 (inactive). In addition, in experiment [5], the NADPH fluorescence slope is -6.4e-07 (inactive). Besides, in experiment [6], the slope is 0.00466 (inactive).

Turning to `O=C1C2ON(c3ccc(Cl)cc3)C(c3ccco3)C2C(=O)N1c1ccccc1` (centres undefined), in experiment [1], the cell count is 510. For the same compound, the inhibition is -2% (inactive) in experiment [1], -106% (inactive) in experiment [3], -6.65% (inactive) in experiment [7] and -3.63% (inactive) in experiment [8]. Moreover, the inhibition of aggregation in experiment [2] was 15.7% (inactive). The results for the nuclei count in experiment [2] and in experiment [3] were 97% and 107%, respectively. The fluorescence slope in experiment [4] is -0.511 (inactive). Also, in experiment [5], the NADPH fluorescence slope is -2.4e-05 (inactive). Moreover, in experiment [6], the slope is 0.00581 (inactive).

As to `Cc1c(NC(=O)C2(c3ccccc3)CCOCC2)c(=O)n(-c2ccccc2)n1C`, in experiment [1], the cell count amounted to 552. In addition, the inhibition is 11.5% (inactive) in experiment [1], 25.9% (inactive) in experiment [3], 0.891% (inactive) in experiment [7] and 9.22% (inactive) in experiment [8]. For the same compound, the inhibition of aggregation in experiment [2] was 9.2% (inactive). In addition, the nuclei count was found to be 90.5% in experiment [2] and 130% in experiment [3]. Moreover, in experiment [4], the fluorescence slope is -0.435 (inactive). Further, the NADPH fluorescence slope in experiment [5] was 2.3e-05 (inactive). Also, the slope in experiment [6] is 0.00624 (inactive).
